Bioassay records from PubChem BioAssay.
Sampled rows, rich in hits. Any-hit rate of the full collection: about 10%.
BAZ2B block = qHTS Assay for Inhibitors of BAZ2B. Potency, µM (titrated, usually from 114 µM), for the others: at the highest dose activity change, negative = inhibition, hits mostly inhibitors. AlphaScreen BAZ2B-H3K14Ac peptide displacement. Bromodomain adjacent to zinc finger domain protein 2B (Homo sapiens), Q9UIF8. actives 4.4% (n = 360,000); further: on the % scale 0 is the no-effect control and ±100 the full control effect; nearly all actives have a fitted effect of over 60% in size
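AlphaScreen luminescence quantifies BAZ2B engagement of H3K14Ac peptide; the protein and biotinylated peptide are both at 50 nM final, buffer PBS pH 7.4 with 0.01% Tween-20, all steps at room temperature.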
GLS inhibitor = qHTS for Inhibitors of Glutaminase (GLS); GLS enzymatic activity, qHTS titration; Potency, µM (doses to about 45.5 µM), without a hit: at the highest dose activity change, negative = inhibition, most hits filed as inhibitors; Glutaminase kidney isoform, mitochondrial (Homo sapiens), O94925; actives 0.21% (n = 410,000); AID 624170, 2012; further: on the % scale 0 is the no-effect control and ±100 the full control effect
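Compounds were pin-transferred onto hKGA, after which L-glutamine (1 mM solution) and a detection mix of glutamate oxidase, HRP and Amplex Red were added. Initial and 30 min RT fluorescence reads were collected.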
HP1b binding inh = HTS for Inhibitors of HP1-beta Chromodomain Interactions with Methylated Histone Tails; Chromobox protein homolog 1 (Homo sapiens), P83916; AlphaScreen HP1-beta / biotin-H3K9me3 peptide binding; Potency, µM (series often up to 114 µM), without a hit: at the top dose activity change, negative = inhibition, actives largely listed as inhibitors; actives 0.56% (n = 390,000); further: nearly all actives have a fitted effect of over 70% in size
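HP1-beta protein (50 nM final) preincubated 30 min at room temperature with biotinylated H3(1-18)K9me3 peptide (50 nM) in PBS pH 7.4, 0.01% Tween-20, then compound added for 30 min. AlphaScreen streptavidin donor/nickel chelate acceptor beads (10 ug/mL final), 30 min dark, luminescence read.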
G9a block = qHTS Assay for Inhibitors of Histone Lysine Methyltransferase G9a; Histone-lysine N-methyltransferase EHMT2 (Homo sapiens), Q96KQ7; G9a H3K9 monomethylation, AlphaScreen, 2 h; Potency, µM (series often up to 102 µM), inactives show at the top dose activity, negative = inhibition, hits mostly inhibitors; actives 8.8% (n = 350,000); further: on the % scale 0 is the no-effect control and ±100 the full control effect; nearly all actives have a fitted effect of over 75% in size
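Using a bead-based AlphaScreen, monomethylated H3K9 product from 2 h room-temperature reactions (G9a 20 nM, peptide 500 nM, SAM 20 uM) was detected with 0.5 ug/mL rabbit anti-H3K9me1 antibody.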
JMJD2A Tudor = qHTS Assay for Inhibitors of JMJD2A-Tudor Domain. Lysine-specific demethylase 4A (Homo sapiens), O75164. AlphaScreen JMJD2A-Tudor / H3K4me3 peptide binding. Potency, µM (series often up to 114 µM), inactives show top-dose activity change, negative = inhibition, hits mostly inhibitors. actives 4.4% (n = 390,000). AID 504339, 2011; further: on the % scale 0 is the no-effect control and ±100 the full control effect; nearly all actives have a fitted effect of over 50% in size
Active calls of the source: *; ? = inconclusive; nt = no result given; [ ] = remark or other dose. The call rests on the fitted dose curve; in most records, active means well fitted curve in the direction sought with a large enough effect; inconclusive means small, poorly fitted or top-dose-only effect, or another doubt; inactive means no such curve, though single readings can be large; an effect the other way counts as inactive or inconclusive. Potency means the concentration at half of the fitted maximal effect.

SMILES | BAZ2B block | GLS inhibitor | HP1b binding inh | G9a block | JMJD2A Tudor
COc1cccc(C(=O)NCCS(=O)(=O)NCc2ccco2)c1 | -23.3% | 5.4% | 20.3% | 20µM* | -4.6%
C/C(=N\Nc1nc(C)c(C)s1)c1ccc([N+](=O)[O-])cc1 | 35.5µM* | -17.6% | ? | 17.8µM* | ?
CC(C)C(C)(C#N)NC(=O)CSc1nnc(-c2ccncc2)n1Cc1ccccc1 (centres undefined) | 5.7% | 25.0% | ? | -8.3% | 70.8µM*
Cc1cc(OCC(=O)NNC(=S)NC(=O)c2ccc(Br)o2)ccc1Cl | -33.2% | 14.7% | 11.9% | 31.6µM* | -17.6%
Cn1c(C(=O)NCCN2CCc3ccccc3C2)cc2c(=O)n(C)c3ccccc3c21 | -23.3% | -12.1% | 31.0% | 44.7µM* | -29.3%
Cn1c2cc(S(C)=O)sc2c2cnn(Cc3cccc(O)c3)c(=O)c21 (centres undefined) | nt | nt | nt | nt | 4.3%
Cc1ccc2nc(CSc3nnc(-c4ccco4)o3)cc(=O)n2c1 | 56.2µM* | -2.8% | 26.0% | ? | -30.8%
O=C(NC(=S)Nc1cc(S(=O)(=O)N2CCOCC2)ccc1O)c1ccco1 | -30.8% | -6.4% | ? | 10µM* | -23.4%
CN(C)c1ccc(C=c2c3ccccc3n3c2c2ccccc2[n+]3C)cc1 | nt | -11.0% | 12.6µM* | nt | 15.8µM*
Cc1ccc2[nH]c(=O)c(CN(Cc3ccc4c(c3)OCO4)Cc3nnnn3Cc3ccco3)cc2c1 | -24.6% | 0.6% | 1.4% | ? | -32.1%
CCn1c(C)c(C2=CCN(S(=O)(=O)c3ccc(C)cc3)CC2)c2ccccc21 | ? | -0.1% | -14.2% | -20.7%[59 µM] | ?
CCN(CC)S(=O)(=O)c1ccc(O)c(NC(=O)c2cc(-c3cc(OC)c(OC)c(OC)c3)nc3ccccc23)c1 | -21.3% | -8.2% | -36.2% | 7.94µM* | ?
CCC(C(=O)NC(=O)NC(C)=O)c1ccccc1 (centres undefined) | nt | -4.4% | nt | nt | nt
COc1ccccc1CNC(=O)CNC(=O)N1CC(=O)Nc2ccccc21 | -12.8% | -20.2% | 32.7% | 21.2% | 3.5%
COc1ccc(OC)c(N=C(C)C2=C(O)COC2=O)c1 | -7.1% | 0.4% | 15.7% | 3.55µM* | -6.4%
COc1ccc(C(Nc2ccccn2)c2ccc3ccc(C)nc3c2O)cc1C (centres undefined) | ? | 36.7% | -14.6% | 8.91µM* | ?
CCCCC(=O)NC(c1ccc(N(C)C)cc1)c1ccc2cccnc2c1O (centres undefined) | 20µM* | 54.0% | ? | 39.8µM* | 17.8µM*
CCOc1ccc(C(=O)Nc2ccc3nc(Nc4cccc(C(F)(F)F)c4)cc(C)c3c2)cc1OCC | -12.1% | -5.2% | 30.5% | 7.2%[59 µM] | -3.6%
C/C=C/c1ccc(OCCCNC)c(OC)c1 | 50.1µM* | 6.3% | ? | 15.8µM* | 1.12µM*
CN(CC(=O)Nc1ccc(Cl)cc1)C(=O)CCc1nc2sc3c(c2c(=O)[nH]1)CCCC3 | -0.1% | 6.0% | 2.6% | 50.1µM* | -16.6%
COC(=O)CSc1nc(SC)nc2c1sc1nc(-c3ccco3)c3c(c12)CC(C)(C)OC3 | nt | -22.1% | 21.4% | nt | 2.8%
COc1cccc(OC)c1OCCCN1CCC(Cc2ccccc2)CC1 | -35.1% | 12.1% | ? | 25.1µM* | 20µM*
CN(Cc1ccccc1)C(=S)Nc1cccnc1 | -21.6% | -8.3% | 6.1% | -5.6% | 56.2µM*
Cc1ccc2ccccc2[n+]1CCCS(=O)(=O)[O-] | -28.8% | -0.7% | 55.2% | 50.1µM* | -18.0%
O=C(CCn1c(=O)oc2ccccc21)NCCCN1CCN(c2ccc(F)cc2)CC1 | ? | nt | 28.6% | 2.51µM* | -9.5%
SMILES | BAZ2B block | GLS inhibitor | HP1b binding inh | G9a block | JMJD2A Tudor
CCCCCCCC#Cc1ccccc1/C=N/S(=O)c1ccc(C)cc1 (centres undefined) | 24.6% | ? | 171.0% | 0.794µM* | 8.91µM*
CCOC(=O)C1CCN(Cc2cn[nH]c2-c2ccccc2)CC1 | ? | -5.3% | ? | 7.94µM* | 3.16µM*
CCOCCOC(=O)c1[nH]c2c(c1C)C(=O)CC(c1ccc(OC)c(OC)c1)C2 (centres undefined) | -21.0% | 0.1% | -16.9% | 8.9% | -16.8%
CC(C)(C)c1ccc(C(=O)NC(=S)N2CCOCC2)cc1 | -27.2% | 14.4% | 18.0% | -50.6% | -23.7%
C=C(C)C(=O)Nc1cccc(C2=NOC3(C2)C[C@H](C(N)=O)N(C(=O)COc2ccc(Cl)cc2)C3)c1 (some centres undefined) | 6.31µM* | 10µM* | 10µM* | ? | 10µM*
CCc1nc2ccc(C(=O)N3CCN(S(=O)(=O)CC)CC3)cn2c1N(CC)C(=O)NCCc1ccccc1 | nt | 2.8% | nt | nt | nt
COc1ccc(-c2ncc(CN3CCN(CCC(C)C)C(CCO)C3)cn2)cc1 (centres undefined) | 6.7% | 2.7% | 18.3% | nt | -25.0%
OC(COc1ccccc1)CN1CCCCC1 (centres undefined) | nt | -7.3% | 15.8% | nt | -1.4%
O=C(c1cccc2ccccc12)N1CCN(S(=O)(=O)c2ccccc2)CC1 | nt | nt | 78.0% | nt | -17.7%
CCN(CCCNC(=O)CN1N=C(c2ccc(C)cc2)CCC1=O)c1ccccc1 | 14.1µM* | 1.2% | ? | 10µM* | 56.2µM*
CCOC(=O)C1CCN(Cc2c(O)ccc3ccccc23)CC1 | 12.8% | 17.8% | 27.8% | 3.55µM* | -4.5%
O=C(C1=C[C@@H](c2ccc(C(F)(F)F)cc2)C[C@@H](OCc2ccc(CO)cc2)O1)N1CCN(Cc2ccccc2)CC1 | -33.6% | 0.4% | 24.9% | ? | -31.4%
O=[N+]([O-])c1ccc(COc2cccc(CN3CCCCC3)c2)cc1 | nt | -8.7% | 25.7% | nt | -25.3%
CCCCCCCNC1=CC(=O)CC(c2ccco2)C1 (centres undefined) | ? | -0.6% | -18.9% | ? | 50.1µM*
Cc1cc(NC(=O)CN2C(=O)NC(C)(c3ccccc3)C2=O)no1 (centres undefined) | 2.2% | 4.7% | 28.4% | 0.7%[59 µM] | -10.4%
COc1ccc(NC(=O)N(C2CCCCC2)C(C)c2ccco2)c(OC)c1 (centres undefined) | ? | 18.0% | 6.8% | 44.7µM* | ?
CCOC(=O)c1ccccc1S(=O)(=O)N1CCN(c2nc(-c3cccs3)nc3ccccc23)CC1 | nt | nt | 21.1% | nt | ?
